# Test results taken from PubChem BioAssay (EPA / NIEHS).
# Values joined by “and” are separate entries in the source; they are usually repeats but may differ in a detail not shown here. Equal values may be shown once. Some structures have more than one record in an assay (separate samples or runs), and their calls can disagree. Active and inactive are the calls of the source. Rule for the calls: active = hit-call score of the fitted dose curve at least 0.9, where 1 is the maximum; inactive = score below 0.9.
# Experiments:
# [1] = read-out: Interleukin-8 (IL8), CXCL8 (gene 3576); assay: BSK_IMphg_IL8: BioMAP Diversity Plus: IMphg Assay for Interleukin-8 (IL8) Biomarker Activity (AID 2284277); details: primary human endothelial cells with macrophages
# Outline: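 Co-culture of human venular endothelial cells and macrophages exposed to chemicals for 24 h; IL-8 quantified by ELISA and compared against the DMSO baseline, with SRB total-protein staining in parallel cultures for cytotoxicity.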
# [2] = read-out: Intercellular Adhesion Molecule 1 (ICAM1), ICAM1 (gene 3383); assay: BSK_BE3C_ICAM1: BioMAP Diversity Plus: BE3C Assay for Intercellular Adhesion Molecule 1 (ICAM1) Biomarker Activity (AID 2284278); details: primary human bronchial epithelial cells
# Outline: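 Human primary bronchial epithelial cultures; compound added; 24 h incubation; cell-surface ICAM-1 measured by ELISA; signal increase fitted relative to DMSO negative control.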
# [3] = read-out: Interferon-inducible T-cell alpha chemoattractant (ITAC), CXCL11 (gene 6373); assay: BSK_BE3C_ITAC: BioMAP Diversity Plus: BE3C Assay for Interferon-inducible T-cell alpha chemoattractant (ITAC) Biomarker Activity (AID 2284279); details: primary human bronchial epithelial cells
# Protocol: BSK_BE3C is a cell-based, multiplexed-readout assay that uses bronchial epithelial cell, a human lung primary cell, with measurements taken at 24 hours after chemical dosing in a 96-well plate.BSK_BE3C_ITAC is an assay component measured in the BSK_BE3C assay. It measures I-TAC antibody related to regulation of gene expression using ELISA technology.Data from the assay component BSK_BE3C_ITAC was analyzed at the endpoint, BSK_BE3C_ITAC, in the positive analysis fitting direction relative to DMSO as the negative control and baseline of activity. Using a type of binding reporter, gain or loss-of-signal activity can be used to understand protein changes. […]
# (§1) The levels of cell surface (or secreted, indicated by the prefix "s") biomarker endpoints were measured by ELISA. Overt cytotoxicity to cells in confluent adherent cultures (all systems other than the BT system) was assessed by measuring total protein levels using sulforhodamine B (SRB) staining in parallel cultures at the time of biomarker measurements, indicated as SRB endpoints. For proliferation assays for adherent cell types, individual cell types are cultured at sub-confluence and relative cell numbers quantified by SRB staining at time points optimized for each system (48 h: 3C and CASM3C systems; 72 h: BT and HDF3CGF systems; 96 h: SAg system). […] Plates were read after 6 h.
# [4] = read-out: Interleukin-8 (IL8), CXCL8 (gene 3576); assay: BSK_BE3C_IL8: BioMAP Diversity Plus: BE3C Assay for Interleukin-8 (IL8) Biomarker Activity (AID 2284280); details: primary human bronchial epithelial cells
# Outline: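 IL-8 signal gain, normalised to DMSO vehicle, was scored after a 24 h chemical exposure of primary human bronchial epithelial cells, with detection by ELISA.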
# [5] = read-out: Epidermal growth factor receptor (EGFR), EGFR (gene 1956); assay: BSK_BE3C_EGFR: BioMAP Diversity Plus: BE3C Assay for Epidermal growth factor receptor (EGFR) Biomarker Activity (AID 2284281); details: primary human bronchial epithelial cells
# Protocol: BSK_BE3C is a cell-based, multiplexed-readout assay that uses bronchial epithelial cell, a human lung primary cell, with measurements taken at 24 hours after chemical dosing in a 96-well plate.BSK_BE3C_EGFR is an assay component measured in the BSK_BE3C assay. It measures EGFR antibody related to regulation of gene expression using ELISA technology.Data from the assay component BSK_BE3C_EGFR was analyzed at the endpoint, BSK_BE3C_EGFR, in the positive analysis fitting direction relative to DMSO as the negative control and baseline of activity. Using a type of binding reporter, gain or loss-of-signal activity can be used to understand protein changes. To generalize the intended target to other relatable targets, this assay endpoint is annotated to the 'kinase' intended target family, where the subfamily is 'receptor tyrosine kinase'.
# as §1, with “system). SRB was performed by staining cells with 0.1% SRB after fixation with 10% TCA and reading wells at 560 nm.Viability and proliferation of PBMC (T cells) was quantified by Alamar Blue reduction for the SAg and BT systems. […] Then, Alamar Blue (20 uL/well) (Invitrogen, Cat DAL1100) was added for 6 h, and the plates were read with a fluorescence microplate reader at 546/580 nm (excitation/emission).” for “system).”
# KRT18 (gene 3875) = assay: BSK_BE3C_Keratin818: BioMAP Diversity Plus: BE3C Assay for Keratin 818 Biomarker Activity (AID 2284282); details: primary human bronchial epithelial cells
# Outline: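 Chemicals are added to human lung bronchial epithelial primary cells (BE3C system) and incubated 24 h. Keratin 8/18 is then measured by ELISA, with parallel SRB total-protein staining gauging overt cytotoxicity.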
# [6] = read-out: Matrix Metallopeptidase 9 (MMP9), MMP9 (gene 4318); assay: BSK_BE3C_MMP9: BioMAP Diversity Plus: BE3C Assay for Matrix Metallopeptidase 9 (MMP9) Biomarker Activity (AID 2284283); details: primary human bronchial epithelial cells
# Outline: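 ELISA read-out of MMP-9 after 24 h compound exposure of human lung bronchial epithelial primary cells (BE3C). Fit in gain direction vs DMSO negative control; total protein by SRB in parallel cultures flagged overt cytotoxicity.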
# [7] = read-out: Plasminogen activator inhibitor-1 (PAI1), SERPINE1 (gene 5054); assay: BSK_CASM3C_PAI1: BioMAP Diversity Plus: CASM3C Assay for Plasminogen activator inhibitor-1 (PAI1) Biomarker Activity (AID 2284284); details: primary human coronary artery smooth muscle cells;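 note: PAI-1 protein level measured by ELISA 24 h after dosing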
# [8] = read-out: Monocyte Chemoattractant Protein-1 (MCP1), CCL2 (gene 6347); assay: BSK_hDFCGF_MCP1: BioMAP Diversity Plus: hDFCGF Assay for Monocyte Chemoattractant Protein-1 (MCP1) Biomarker Activity (AID 2284285); details: primary human foreskin fibroblasts
# Outline: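 Human foreskin fibroblasts (hDFCGF system) were exposed to compound and secreted MCP-1 was measured by ELISA after 24 hours. Activity was fitted relative to DMSO. Cytotoxicity was checked by SRB total-protein staining in parallel cultures.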
# [9] = read-out: Vascular cell adhesion molecule 1 (VCAM1), VCAM1 (gene 7412); assay: BSK_IMphg_VCAM1: BioMAP Diversity Plus: IMphg Assay for Vascular cell adhesion molecule 1 (VCAM1) Biomarker Activity (AID 2284286); details: primary human endothelial cells with macrophages
# Protocol: BSK_IMphg is a cell-based, multiplexed-readout assay that uses venular endothelial cells and macrophages, a human vascular primary cell, with measurements taken at 24 hours after chemical dosing in a microplate: 96-well plate.BSK_IMphg_VCAM1 is an assay component measured in the BSK_IMphg assay. It measures VCAM-1 antibody related to regulation of gene expression using ELISA technology.Data from the assay component BSK_IMphg_VCAM1 was analyzed at the endpoint, BSK_IMphg_VCAM1, in the positive analysis fitting direction relative to DMSO as the negative control and baseline of activity. Using a type of binding reporter, gain or loss-of-signal activity can be used to understand protein changes. […]
# as §1
Compound,outcome [1],AC50 [2],outcome [2],AC50 [3],AC50 [4],outcome [4],AC50 [5],outcome [5],outcome (KRT18 (gene 3875)),AC50 [6],outcome [7],outcome [8],outcome [9],AC50 [1],outcome [3],outcome [6]
O=S(=O)(O)C(F)(F)C(F)(F)C(F)(F)C(F)(F)C(F)(F)C(F)(F)C(F)(F)C(F)(F)F,inactive,49.3 µM (active) and 53.4 µM (active),inactive,40.8 µM (active) [middle of 4 runs],30 µM (active) and 7.03 µM (active) and 2.79 µM (active),inactive,16.5 µM (active) and 11.6 µM (active) and 13.2 µM (active),inactive,inactive,17.7 µM (active) [middle of 4 runs],inactive,inactive,inactive,,,
O=C(O)C(F)(F)C(F)(F)C(F)(F)C(F)(F)C(F)(F)C(F)(F)C(F)(F)F,inactive,,inactive,,,inactive,,inactive,inactive,,inactive,inactive,inactive,20.5 µM (active) and 20.3 µM (active) and 25.2 µM (active),inactive,inactive
